ROC1-CUL1 inh = inhibitors of human ROC1-CUL1 ubiquitin ligase activity | AID 1347404, 2020 | E3 ubiquitin-protein ligase RBX1 (Homo sapiens) + Cullin-1 (Homo sapiens), P62877+Q13616 | in vitro K48 di-Ub FRET, acceptor:donor ratio, 45 min | 140,000 compounds, 0.6% hits | inhibition, % at 10 µM; in the data active = inhibition above about 25%
Target sequence (P62877 whole entry, looked up): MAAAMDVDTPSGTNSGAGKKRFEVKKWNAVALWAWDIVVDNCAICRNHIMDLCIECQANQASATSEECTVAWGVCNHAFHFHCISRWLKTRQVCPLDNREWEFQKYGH
Target sequence (Q13616 whole entry, looked up): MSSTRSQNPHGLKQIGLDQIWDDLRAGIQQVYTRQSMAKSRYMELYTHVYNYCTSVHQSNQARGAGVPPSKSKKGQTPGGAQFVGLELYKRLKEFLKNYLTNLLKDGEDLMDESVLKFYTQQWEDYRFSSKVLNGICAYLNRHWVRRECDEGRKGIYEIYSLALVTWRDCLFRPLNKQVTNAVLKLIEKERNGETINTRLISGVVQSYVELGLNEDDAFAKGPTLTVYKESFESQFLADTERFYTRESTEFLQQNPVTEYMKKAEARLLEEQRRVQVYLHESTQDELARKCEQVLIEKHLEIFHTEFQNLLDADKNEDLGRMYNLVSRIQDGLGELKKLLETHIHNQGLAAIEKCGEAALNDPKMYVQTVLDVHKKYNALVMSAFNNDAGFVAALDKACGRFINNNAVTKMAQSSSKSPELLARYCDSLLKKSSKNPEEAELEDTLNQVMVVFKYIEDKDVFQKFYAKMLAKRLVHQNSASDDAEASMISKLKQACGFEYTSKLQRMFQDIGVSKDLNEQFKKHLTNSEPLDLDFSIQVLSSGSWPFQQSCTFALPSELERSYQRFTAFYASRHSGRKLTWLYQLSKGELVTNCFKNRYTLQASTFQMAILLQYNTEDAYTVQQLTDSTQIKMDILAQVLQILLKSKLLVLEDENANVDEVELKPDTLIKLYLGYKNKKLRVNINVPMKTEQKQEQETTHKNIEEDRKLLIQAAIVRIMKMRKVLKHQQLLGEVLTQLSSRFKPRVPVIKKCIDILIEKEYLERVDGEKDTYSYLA
A number is an active result; 0 = inactive. The sample as a whole holds a higher share of hits than the screen did.

SMILES	ROC1-CUL1 inh
O=C(N=Nc1c(O)[nH]c(=O)[nH]c1=O)c1cccs1	0
Cn1nnnc1Sc1ccc([N+](=O)[O-])cc1Cl	0
O=C(c1ccco1)N1CCN(c2nc(CN(CC3CCC3)CC3CCCO3)nc3ccccc23)CC1 (stereo unspecified)	0
Cc1ccc(C2=NN3C(=N)/C(=C/c4cccc(OCc5ccc(F)cc5)c4)C(=O)N=C3S2)cc1	0
CC1=C(SCc2ccccc2)C(=O)c2ccccc2C1=O	37.4
CCCCCCOc1ccccc1/C=c1/sc2ncnn2c1=O	0
Cc1ccccc1OCC(=O)NNc1ccc([N+](=O)[O-])cc1[N+](=O)[O-]	36
CCCCC(=O)Nc1cccc2cccc(S(=O)(=O)O)c12	95
CCOc1c(Cl)cc(C(=O)Nc2ccccc2C(F)(F)F)cc1Cl	0
CC(Oc1ccc(Br)cc1Br)C(=O)N=C1C(=O)N(c2ccccc2)N(C)C1C (stereo unspecified)	0
COc1ccccc1C(=O)Nc1cccc(N2CCC(N[C@@H](Cc3ccccc3)C(N)=O)CC2)c1	0
CCN1CCCC1CNC(=O)c1ccc(OC)c(OC2CCN(C(C)C)CC2)c1 (stereo unspecified)	0
COC(=O)C1CCCCN1C(=O)CC1(c2ccccc2)CC(=O)N(CCCOc2cccnc2)C1=O (stereo unspecified)	0
O=C(CC(c1ccccc1)c1ccccc1F)N1CCC(N2CCOCC2)CC1 (stereo unspecified)	0
CC1=NN(c2nc(-c3ccc(Br)cc3)cs2)C(=O)C1N=Nc1nccs1 (stereo unspecified)	78
CC1(O)CC(=O)C(C(=O)OCc2ccccc2)C(c2ccc(O)cc2)C1C(=O)OCc1ccccc1 (stereo unspecified)	0
O=C(O)COc1ccccc1/C=C1\C(=O)Nc2ccc(Br)cc21	0
Cc1cc(/C=C2/C(=O)NC(=S)N(c3ccc(F)cc3)C2=O)c(C)n1-c1ccc(O)cc1	0
CC(C)N1C(=O)/C(=C\c2ccc(N(C)C)cc2)C(=O)N(Cc2ccco2)C1=O	0
CC(C)OC(=O)c1ccc(Cn2nnc3sc4c(c3c2=O)CCCC4)cc1	44
Cc1ccc(N=C2S/C(=C\c3ccc(OCC(=O)O)cc3)C(=O)N2c2ccc(C)c(C)c2)cc1C	89
c1ccc(-c2cc(N3CCCCC3)ncn2)cc1	0
O=C(/C=C/c1ccco1)CCN1CCCCC1	0
O=C1COc2ccc(Cl)cc2N1Cc1ccccc1F	0
C/C=C/Cn1c(=O)c2c(nc3n(Cc4ccccc4)c(C)cn23)n(C)c1=O	0
SMILES	ROC1-CUL1 inh
COc1ccc(CNC(=O)c2cccc(Cl)c2)cc1	0
O=C(CCc1ccccc1)Nc1ccc(N2CCC(NCCc3cccs3)CC2)cc1	0
COc1ccc(N=Cc2cc3c(cc2O)OC(=N)C(C#N)C3c2cccc(F)c2)cc1 (stereo unspecified)	0
O=C(c1ccc2c(c1)OCO2)c1cc2c(cc1C1SCCCS1)OCO2	0
O=C1NN(c2ccc(Br)cc2)C(=O)/C1=C\c1ccccc1OCc1ccccc1	0
O=C1C2C(c3ccc(Cl)cc3Cl)OC3(C(=O)c4ccccc4C3=O)C2C(=O)N1c1ccc([N+](=O)[O-])cc1 (stereo unspecified)	0
CC(C)c1ccc(/C=C/c2nc(N)[nH]c(=O)c2[N+](=O)[O-])cc1	0
CCOc1ccc(CNCC2CCCO2)cc1OC (stereo unspecified)	0
CC12CN3CC(C)(CN(C1)C3c1ccccc1Cl)C2O (stereo unspecified)	0
COc1cc(CO)cc(Br)c1OCC(=O)O	0
Cc1ccc(/C=C2\C(=O)Nc3ccc(Br)cc32)cc1C	0
COc1cc2ccc(=O)oc2c(OCC(O)CNC(C)(C)C)c1OC (stereo unspecified)	0
CC(=O)N1/C(=C/c2ccc(O)cc2)C(=O)c2ccccc21	60
O=S(=O)(c1ccccc1)c1nc(-c2ccc(Cl)cc2Cl)oc1NCc1ccccc1	0
C=CCN1C(=O)/C(=C/c2ccc(-c3ccc(C(=O)O)cc3)o2)SC1=S	0
COc1ccccc1/C=C/C(=O)c1ccccc1	0
COC(=O)c1c(NC(=O)CCC(=O)O)sc(C)c1-c1ccc(Cl)cc1Cl	0
COCc1c(C(=O)O)nnn1-c1ccc(Cl)cc1	0
O=C(CSc1nc(-c2ccco2)cc(C(F)(F)F)n1)Nc1ccc(Br)cc1F	0
Cc1cc(C(=O)O)ccc1-n1c(C)ccc1C	99
O=C1C=CC(Br)=CC(C(=O)/C=C/c2ccc(C(F)(F)F)cc2)C1=O (stereo unspecified)	0
N#Cc1c(-c2ccccc2)c(-c2ccccc2)n(Cc2ccco2)c1NC(=O)c1cccs1	0
CCOc1ccccc1C1C(C(=O)Nc2ccccc2OC)C(C)=Nc2nc3ccccc3n21 (stereo unspecified)	0
Cc1cc(/C=C2\C(=O)NN(c3ccccc3)C2=O)c(C)n1-c1ccc(Cl)c(Cl)c1	0
Cc1cc(/C=C2/C(=O)NC(=S)N(c3cccc(F)c3)C2=O)c(C)n1-c1ccccc1	0
SMILES	ROC1-CUL1 inh
O=C(N/N=C/c1cccc(Cl)c1Cl)c1ccccc1[N+](=O)[O-]	0
Cc1c(Cl)cccc1NC(=O)c1ccccc1OCC(=O)Nc1ccccc1OC(C)C	0
Cc1[nH][nH]c(=O)c1C(c1ccccc1I)c1c(C)[nH][nH]c1=O	0
Cc1cc(N=C2NC(=O)/C(=C\c3ccc(Br)o3)S2)ccc1Cl	0
COc1cc2c(cc1OC)C1=C(SC2)C2=CCC(=O)[C@@]2(C)CC1	0
Oc1ccc2c(c1)c(-c1ccccc1)nn2-c1ccccc1	0
COc1cc(OC)c(C(=O)Nc2cc(C)on2)cc1OC	0
COC(=O)c1ccc(-n2c(C)ccc2C)cc1	0
COC(=O)c1cccc2c1N[C@@H](c1ccncc1)[C@H]1CC=C[C@@H]21	0
Cc1c(C(=O)O)cccc1-n1c(C)cc(/C=N/Nc2ccc([N+](=O)[O-])cn2)c1C	82
O=C(O)c1cc2c3c(c1)C1CC=CC1C(c1ccc(Br)cc1)N3CC1CC=CC21 (stereo unspecified)	102
N#C/C(=C\C=C(/Cl)c1ccccc1)C(N)=O	37.5
O=S(=O)(NNc1ccccc1)c1cccs1	0
Oc1ccccc1/C=N/Nc1nc2ccccc2n2nnnc12	0
CCOC(=O)c1nnn2c3ccccc3c(=O)n(CC(=O)c3ccc(Cl)cc3)c12	0
O=C1NC(=O)C(=Cc2cc(Cl)c(OCc3ccc(C(=O)O)cc3)c(Cl)c2)C(=O)N1	0
Cc1cc2c(n1Cc1ccccc1)C(=O)c1ccccc1-2	0
CC1C(=NC(=O)CSc2nc(-c3ccccc3)c(-c3ccccc3)o2)C(=O)N(c2ccccc2)N1C (stereo unspecified)	52
CCc1nnc(N2C(=O)c3ccc(S(=O)(=O)c4ccc(C(=O)O)cc4)cc3C2=O)s1	0
O=C(CSc1nc(-c2ccccc2)c(-c2ccccc2)[nH]1)c1ccc(O)c(O)c1O	101
Cc1ccc(-c2ccc(C3C4=C(CC(C)(C)CC4=O)OC(=N)C3C#N)o2)cc1 (stereo unspecified)	0
O=C(Nc1ccc(-c2cccc(F)c2)cc1)C1CCCN(C(=O)c2ccoc2)C1 (stereo unspecified)	92
N#CC1C(=N)Oc2n[nH]c(-c3ccc(-c4ccccc4)cc3)c2C1c1ccccc1F (stereo unspecified)	0
Cc1ccc(C)n1-c1cc(C(=O)O)ccc1Cl	101
Cc1ccc(C(=O)O)cc1-n1c(C)ccc1-c1ccccc1	0
CCc1nc2ccccc2n1CC(=O)O	0
COc1cccc(/C=C2\C(=O)N(c3ccccc3)N=C2C)c1OC	0

Screens: PubChem BioAssay, Pan Lab, Icahn School of Medicine at Mount Sinai
